APOBEC3A inh = human APOBEC3A DNA deaminase inhibition. P31941. recombinant A3A, FAM/TAMRA ssDNA deamination fluorescence. inhibition, % at 20 µM. actives 0.41% (n = 330,000);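 active means at least 40% inhibition at 20 µM here, with at most 30% in a related deaminase screen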;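 further: plate controls were A3A with DMSO for no effect and wells lacking A3A enzyme for full effect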
Target sequence (P31941 whole entry, looked up): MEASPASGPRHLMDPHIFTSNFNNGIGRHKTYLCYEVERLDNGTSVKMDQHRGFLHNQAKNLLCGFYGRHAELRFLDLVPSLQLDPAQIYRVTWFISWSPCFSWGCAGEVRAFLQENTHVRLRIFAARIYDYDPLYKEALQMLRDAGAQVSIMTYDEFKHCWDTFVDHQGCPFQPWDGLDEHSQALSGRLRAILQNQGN
APOBEC3G inh = inhibitors of human APOBEC3G DNA deaminase; Q9HC16; recombinant A3G, ssDNA deamination FAM/TAMRA fluorescence; inhibition, % at 20 µM; actives 0.28% (n = 330,000); AID 493012;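 active means inhibition of at least 40% at 20 µM, with no more than 30% in the related APOBEC3A deaminase screen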;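 further: plate controls were DMSO wells with A3G for no effect and wells lacking A3G enzyme for full effect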
Target sequence (Q9HC16 whole entry, looked up): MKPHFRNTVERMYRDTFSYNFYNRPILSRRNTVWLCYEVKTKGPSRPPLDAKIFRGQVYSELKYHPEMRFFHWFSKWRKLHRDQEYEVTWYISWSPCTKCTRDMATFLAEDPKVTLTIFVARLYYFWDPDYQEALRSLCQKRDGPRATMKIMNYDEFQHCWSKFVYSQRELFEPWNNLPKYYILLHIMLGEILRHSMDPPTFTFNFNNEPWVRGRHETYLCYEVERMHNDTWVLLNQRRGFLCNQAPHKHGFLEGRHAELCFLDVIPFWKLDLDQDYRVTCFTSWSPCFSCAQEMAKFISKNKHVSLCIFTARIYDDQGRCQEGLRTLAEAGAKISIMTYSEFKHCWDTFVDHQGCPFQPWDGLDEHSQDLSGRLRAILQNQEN
HGIII-sPLA2 inh = Inhibits HGIII-sPLA2 liposome hydrolysis, primary screen; actives 0.56% (n = 370,000); AID 743126; Q9NZ20; QFRET BODIPY PC-A2 liposome hydrolysis, fluorescence; inhibition, % at 12.2 µM;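 active means inhibition above mean plus 3 SD of compounds lying within the high and low control bounds, cut at about 19% in these data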;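 further: 0% = median of test compound wells and 100% = no enzyme DMSO wells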
CTSL1 counter = counter-screen for PFM18AAP inhibitors: inhibitors of F. hepatica cathepsin L1 | inhibition, % at 5.96 µM | recombinant F. hepatica cathepsin L1, Z-Leu-Arg-MCA fluorescence | actives 0.49% (n = 300,000);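 active means inhibition above the mean of all tested compounds plus 3 SD, set per screening campaign, cut at about 17% in these data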;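 further: 0% = plate median of test compound wells and 100% = 1 µM Z-Phe-Ala-diazomethylketone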
NALP1 inh = blocks the NALP1 inflammasome reconstituted in yeast; S. cerevisiae NALP1/ASC/caspase-1 growth, X-gal OD620, 72 h; inhibition, % at 10 µM; actives 0.61% (n = 280,000); AID 2071; in the data active means inhibition mostly above about 24%, no sharp cut-off; inactive means mostly below about 32%
sPLA2 confirm = human GIII-sPLA2 inhibition, confirmation; shares compounds with HGIII-sPLA2 inh; recombinant hGIII-sPLA2, BODIPY PC-A2 QFRET fluorescence; inhibition, % at 12.2 µM; actives 34% (n = 2,000); AID 743280;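 active means mean inhibition across triplicates above the hit cutoff set in the earlier primary screen, cut at about 19% in these data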;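 further: 0% = enzyme with DMSO and 100% = DMSO wells lacking enzyme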
535nm interf = counter-screen for HGIII-sPLA2 inhibitors: 535nm fluorescence interference; shares compounds with HGIII-sPLA2 inh; BODIPY FL product fluorescence interference, QFRET; inhibition, % at 12.2 µM; actives 8.5% (n = 2,000); AID 743282;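 active means average inhibition above the solvent-only control mean plus 3 SD, cut at about 6% in these data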;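 further: 0% = DMSO with substrate plus product and 100% = DMSO with substrate alone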
BODIPY interf DR = 535nm optical interference dose response, HGIII-sPLA2 counter-screen; shares compounds with HGIII-sPLA2 inh; BODIPY FL product fluorescence interference, cell-free; IC50, µM; 240 tested, under 10 active; AID 743455;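 active means IC50 at or below 10 µM; inactive means IC50 above 10 µM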
* = called active by the depositor; . = not tested or not shown. Most compounds without a hit are left out; they make up all but 2% or so of the library.

SMILES | APOBEC3A inh | APOBEC3G inh | HGIII-sPLA2 inh | CTSL1 counter | NALP1 inh | sPLA2 confirm | 535nm interf | others
O=C(COc1ccc2ccccc2c1)N1CCN(c2ccccc2)CC1 | 1.2 | -2.0 | 4.8 | -3.7 | . | . | .
O=C(CN1c2ccccc2Sc2ccccc21)NNC(=S)Nc1ccc(Cl)cc1 | -7.7 | -4.9 | 27.9* | 4.1 | . | 6.7 | 18.0*
CC(Sc1nnnn1C)C(=O)Nc1ccc(Oc2ccccc2)cc1 (centres undefined) | 3.1 | 2.3 | -8.2 | -4.3 | 5.6 | . | .
O=C(CNS(=O)(=O)c1ccccc1)OCC(=O)c1ccc([N+](=O)[O-])cc1 | -1.1 | -8.4 | 25.0* | -8.5 | 35.3 | 6.5 | -1.5
CC(=O)Nc1cc(Br)ccc1O | -2.5 | -13.3 | 4.9 | 7.9 | 0.6 | . | .
Cc1ccc(-n2c(SCC(=O)N3CCOCC3)nc(O)c(Cc3ccccc3)c2=O)cc1 | -2.4 | 0.7 | 10.6 | 0.9 | 18.3 | . | .
Cc1ccc(N=Nc2c(O)[nH]c3ccc(F)cc23)cc1 | -4.7 | 0.9 | -5.0 | 0.2 | 22.0 | . | .
Cc1ccc(C)c(N2CCN(C(=O)CCCN3C(=S)NC(C)(C)CC3C)CC2)c1 (centres undefined) | 0.9 | -4.5 | 21.9* | 1.3 | 3.3 | 20.9* | -26.3
CCCCCNC(=O)C(c1cccc2ccccc12)n1c(=O)c(-c2ccco2)nc2ccccc21 (centres undefined) | . | . | 22.4* | . | . | 6.7 | -13.5
Cc1ccc(C)c(OCc2n[nH]c(=S)o2)c1 | 3.7 | -3.0 | 24.5* | -0.6 | . | 17.6 | 1.0
CCCN(CCC)C(=O)C[n+]1cccc(/C=N/O)c1 | -4.3 | -8.3 | 20.2* | -1.0 | 14.8 | 4.9 | -4.8
C/C(=N\NC(=S)NCCc1ccccc1)c1ccc(O)cc1O | 0.2 | -2.1 | 33.4* | 4.6 | -23.9 | 40.4* | 3.0 | BODIPY interf DR=>122
C[C@H](O)[C@@H]1CN2CCc3c([nH]c4c(-c5ccc6c(c5)OCO6)cccc34)[C@@H]2C[C@@H]1N(C)C(=O)Nc1ccccc1 | . | . | -8.3 | . | . | . | .
CCOCCCNC(=O)C1CCN(C(=O)N(C)C)CC1 | 3.9 | -2.6 | 20.3* | -2.3 | 20.2 | -1.1 | -4.7
COc1cc(OC)cc(-c2c(-c3cccs3)c3cc(-c4ccc5[nH]ccc5c4)ccc3n2C)c1 | -4.3 | -9.4 | 20.1* | . | . | 36.5* | 8.7*
COC(=O)[C@]12C[C@H](CC(=O)NCc3cccs3)C(=O)N(CCc3ccc(OC)c(OC)c3)C1=C[C@H](COCc1ccccc1)O[C@@H]2C | . | . | -9.5 | . | . | . | .
COc1ccc(NC(=S)NC2CC3CCC2C3)c(OC)c1 (centres undefined) | -3.1 | -7.8 | 20.7* | 0.1 | -2.1 | 19.7* | -1.2
CN(C)c1ccc(/C=N/NC(=O)c2ccn(C)n2)cc1 | -2.2 | -1.4 | 20.1* | 5.0 | -4.2 | 6.5 | -3.5
O=c1[nH]nc(SCCS(=O)(=O)c2ccc(F)cc2)n1-c1ccc2c(c1)OCCO2 | 1.3 | -3.4 | 20.7* | -0.7 | 20.8 | 4.9 | -8.7
Cc1cc2cc(C(c3nnnn3C(C)(C)C)N(Cc3ccco3)CC3CCCO3)c(=O)[nH]c2cc1C (centres undefined) | -5.3 | -4.6 | 1.8 | 5.6 | 4.8 | . | .
CCCCCCCCN1C(=O)[C@@H](CC(=O)NCC23CC4CC(CC(C4)C2)C3)C[C@@]2(C(=O)OC)C1=C[C@H](C1CCCC1)O[C@@H]2C | . | . | 10.1 | . | . | . | .
COc1ccc(S(=O)(=O)N2CCCCC2)cc1NC(=O)c1ccc([N+](=O)[O-])o1 | 4.6 | -9.2 | -0.9 | 2.8 | 3.2 | . | .
CCCCCCn1c(SCC(C)C)nc2c1c(=O)[nH]c(=O)n2C | 1.8 | 8.5 | -3.8 | -1.3 | 12.7 | . | .
COc1ccc(S(=O)(=O)N2CCC(C(=O)NCCC(=O)Nc3cccc(OC)c3)CC2)cc1 | -0.7 | -4.4 | -12.9 | 1.1 | -0.7 | . | .
COc1ccc(C(C)c2cn(C)c3ccccc23)cc1 (centres undefined) | . | . | 10.8 | . | . | . | .
SMILES | APOBEC3A inh | APOBEC3G inh | HGIII-sPLA2 inh | CTSL1 counter | NALP1 inh | sPLA2 confirm | 535nm interf | others
CCOc1cc(CCNC(=O)c2cc3sccc3n2CC)ccc1OC | . | . | -5.2 | . | . | . | .
CCCC[C@H]1C2CC(OC(=O)Nc3cccc(Br)c3)C(C2)[C@H]2CCCCN21 (some centres undefined) | . | . | -5.9 | . | . | . | .
Cc1ccc(C(C)NC(=S)NC2CCCCC2)cc1C (centres undefined) | 2.4 | -2.8 | 19.6* | . | 9.5 | 11.2 | -3.7
Cc1ccc(C(=O)/C=C/c2ccc(F)cc2)o1 | -4.2 | -7.8 | 10.0 | -1.7 | 20.5 | . | .
S=c1[nH]nc(-c2ccccc2)c2ccccc12 | 6.0 | -2.4 | 20.3* | 1.5 | 3.2 | 25.1* | -2.9
CCn1c(C2CCN(S(=O)(=O)c3ccc(OC)cc3)CC2)n[nH]c1=S | -2.6 | 28.5 | 21.3* | -2.0 | -32.7 | 15.6 | -1.1
CC(C)Cn1c(-c2ccc(Br)cc2)c[nH]c1=S | -5.1 | -6.9 | 28.0* | -0.9 | -0.8 | 37.5* | 5.5
Cc1ccc(CNC(=O)OC(C)(C)C)c(/C=C/S(=O)(=O)NC2CCCC2)c1 | . | . | 4.9 | . | . | . | .
Cc1nc2nc[nH]c2cc1Br | -3.5 | -5.7 | -0.9 | -1.9 | -16.9 | . | .
COc1ccccc1N1CCN(c2ccc([N+](=O)[O-])cc2Cl)CC1 | -1.6 | -5.0 | 20.4* | 0.0 | . | 12.2 | -8.8
O=C(CCc1ccccc1)NC(c1cccs1)c1cc(Cl)c2cccnc2c1O (centres undefined) | . | . | 22.9* | . | 18.9 | 14.8 | 3.8
CC1CCN(CCCCOc2ccc(Br)cc2)CC1 | -1.3 | 0.6 | 20.4* | -2.7 | 12.5 | 3.9 | -13.6
CSc1nc(N)c(C#N)c(-c2ccc(Cl)cc2)c1C#N | -3.9 | -7.2 | 22.0* | 2.4 | 10.0 | 24.0* | -4.6
C=CCN=C1NC(c2ccc(F)cc2)C(C(=O)OC)=C(C)N1C (centres undefined) | . | . | 23.3* | . | . | 6.0 | -10.4
O=c1[nH]c(=O)c2cc([N+](=O)[O-])cc([N+](=O)[O-])c2[nH]1 | -0.9 | -7.5 | 7.7 | 2.1 | 9.5 | . | .
Cc1ccc(OCCOc2ccc(Cl)cc2Cl)c(Br)n1 | . | . | 0.1 | . | . | . | .
O=S1(=O)CCS(=O)(=O)C1c1ccccc1 | 1.4 | -3.3 | 20.2* | 1.8 | . | -2.2 | -4.6
O=C1/C(=C/c2ccc(O)c(O)c2)SC(=S)N1Nc1ccccc1 | . | . | . | . | -9.9 | . | .
CCn1c(SCC(=O)c2ccc(-c3ccccc3)cc2)nnc1-c1ccccc1OC | . | . | -57.9 | . | . | . | .
COC(=O)c1ccc(CNCC(=O)Nc2ccc(C(=O)OC)cc2)cc1 | -0.6 | -4.4 | -4.2 | 2.0 | 30.5 | . | .
